{"source": "PubChem BioAssay", "key": {"[1]": {"assay": "circadian clock period modulators, cell-based, LOPAC library, luminescence reporter (AID 2774; call rule not given here)", "details": "circadian reporter cells, at 7 µM, actives lie on both sides"}, "[2]": {"target": "6-phosphogluconate dehydrogenase, decarboxylating (Homo sapiens) (UniProt P52209)", "sequence (P52209 whole entry, looked up)": "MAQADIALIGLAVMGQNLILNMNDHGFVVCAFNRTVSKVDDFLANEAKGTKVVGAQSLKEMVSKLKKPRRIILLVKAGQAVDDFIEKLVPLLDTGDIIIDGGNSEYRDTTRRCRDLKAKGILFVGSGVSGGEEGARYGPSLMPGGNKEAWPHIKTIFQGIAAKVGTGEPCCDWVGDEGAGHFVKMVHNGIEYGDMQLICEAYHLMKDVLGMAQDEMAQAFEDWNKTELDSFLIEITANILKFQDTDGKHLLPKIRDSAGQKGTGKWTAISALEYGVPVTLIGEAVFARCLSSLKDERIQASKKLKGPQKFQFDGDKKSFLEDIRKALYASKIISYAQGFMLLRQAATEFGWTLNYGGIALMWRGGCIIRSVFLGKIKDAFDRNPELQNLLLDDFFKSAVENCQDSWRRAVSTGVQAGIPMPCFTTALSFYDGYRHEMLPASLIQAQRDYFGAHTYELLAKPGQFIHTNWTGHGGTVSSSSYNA", "assay": "6PGD enzyme inhibitors, primary screen, biochemical, human, recombinant enzyme, NADPH absorbance (AID 1159550)", "details": "recombinant 6PGD, NADPH absorbance 341 nm; at 10 µM; stronger effect = higher value"}, "[3]": {"assay": "sensitizers of A549 cells to miR-34 induction, primary screen, imaging, A549 dox-inducible miR-34, nuclei and caspase counts (AID 1347080;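 active = compounds whose cell count with miR-34 switched on is under 0.7 times the count with it off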)", "details": "A549 miR-34 inducible, Hoechst nuclei count, 48 h"}, "[4]": {"assay": "viability rescue of complex I mutant cybrids, primary screen, cell-based, galactose medium, ATP luminescence (AID 1645843;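 active = z-score of at least 1.8 in each of two replicates, scored against plate mean and spread of sample wells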;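 note: positive z means more ATP and so rescue of galactose-driven cybrid death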)", "details": "complex I mutant cybrid cells, 72 h, stronger effect = higher value"}, "[5]": {"target": "NAD(+) hydrolase SARM1 (Homo sapiens) (UniProt Q6SZW1)", "sequence (Q6SZW1 whole entry, looked up)": "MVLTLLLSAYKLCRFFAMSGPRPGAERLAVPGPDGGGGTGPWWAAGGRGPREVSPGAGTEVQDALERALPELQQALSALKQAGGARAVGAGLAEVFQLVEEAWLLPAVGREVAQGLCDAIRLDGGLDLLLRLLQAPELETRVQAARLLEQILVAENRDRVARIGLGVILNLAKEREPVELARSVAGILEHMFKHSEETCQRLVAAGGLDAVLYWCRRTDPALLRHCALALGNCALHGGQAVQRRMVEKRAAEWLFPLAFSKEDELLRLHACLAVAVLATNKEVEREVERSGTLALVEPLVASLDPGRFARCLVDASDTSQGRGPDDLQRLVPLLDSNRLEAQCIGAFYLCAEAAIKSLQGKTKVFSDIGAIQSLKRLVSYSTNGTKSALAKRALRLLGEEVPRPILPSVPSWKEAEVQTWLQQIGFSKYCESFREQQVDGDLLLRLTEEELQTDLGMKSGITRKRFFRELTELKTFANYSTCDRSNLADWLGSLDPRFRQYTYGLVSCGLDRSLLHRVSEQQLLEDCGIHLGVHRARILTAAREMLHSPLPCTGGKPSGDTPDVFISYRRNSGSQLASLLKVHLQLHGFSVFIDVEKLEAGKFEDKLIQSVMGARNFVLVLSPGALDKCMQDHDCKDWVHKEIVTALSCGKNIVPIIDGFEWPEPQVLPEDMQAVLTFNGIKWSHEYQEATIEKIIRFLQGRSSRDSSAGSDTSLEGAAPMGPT", "assay": "SARM1 TIR NADase inhibitors, cell lysate, NAD-Glo luminescence (AID 1508614;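 active = compound whose remaining NAD level is above about 45 nM, limit read from the data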)", "details": "SAM-TIR HEK293T lysate NADase, at 1 µM, stronger effect = higher value"}, "[6]": {"target": "Mitogen-activated protein kinase 7 (Homo sapiens) (UniProt Q13164)", "sequence (Q13164 whole entry, looked up, the tested form may be a part)": "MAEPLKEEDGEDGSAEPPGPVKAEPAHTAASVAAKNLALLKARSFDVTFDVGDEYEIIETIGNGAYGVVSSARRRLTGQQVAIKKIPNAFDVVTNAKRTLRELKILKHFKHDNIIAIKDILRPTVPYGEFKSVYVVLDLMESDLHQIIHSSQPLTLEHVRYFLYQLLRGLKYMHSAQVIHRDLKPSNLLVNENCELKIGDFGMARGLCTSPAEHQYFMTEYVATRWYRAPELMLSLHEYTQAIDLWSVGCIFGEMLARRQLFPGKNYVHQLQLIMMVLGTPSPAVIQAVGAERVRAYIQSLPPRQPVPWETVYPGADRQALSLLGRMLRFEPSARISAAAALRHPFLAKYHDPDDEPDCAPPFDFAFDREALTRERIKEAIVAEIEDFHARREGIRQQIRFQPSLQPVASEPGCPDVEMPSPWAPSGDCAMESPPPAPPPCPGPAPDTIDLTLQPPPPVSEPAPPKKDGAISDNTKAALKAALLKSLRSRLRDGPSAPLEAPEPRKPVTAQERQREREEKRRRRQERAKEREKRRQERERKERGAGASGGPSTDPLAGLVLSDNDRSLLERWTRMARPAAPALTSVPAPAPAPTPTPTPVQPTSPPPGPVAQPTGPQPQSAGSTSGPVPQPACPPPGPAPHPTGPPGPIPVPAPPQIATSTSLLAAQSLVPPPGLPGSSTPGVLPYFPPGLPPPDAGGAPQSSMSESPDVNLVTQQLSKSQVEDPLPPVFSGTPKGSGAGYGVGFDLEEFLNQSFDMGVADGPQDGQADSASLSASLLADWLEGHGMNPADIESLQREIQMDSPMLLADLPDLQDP", "assay": "ERK5 transactivation activators in reporter cells, primary screen, cell-based, HTS (AID 1508626;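 active = luciferase signal above three times the same-plate solvent-only control wells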;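 note: luciferase driven by Gal4-ERK5 fusion binding five Gal4 sites before minimal TATA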)", "details": "HeLa Gal4-ERK5 transactivation, 18 h, at 5 µM, stronger effect = higher value"}, "[7]": {"assay": "liver-stage malaria parasite growth inhibition, primary screen, cell-based, HepG2, luciferase luminescence, HepG2 viability (AID 624349; in the data active = parasite load remaining mostly below about 12%, no sharp cut-off; inactive = mostly above about 10%;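 note: 100% = mean of DMSO negative control wells on the same plate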)", "details": "P. berghei liver stage in HepG2, luciferase luminescence, concentration not given here; parasite load remaining: stronger effect = lower value; viability: measured here: HepG2 viability without parasites"}, "[8]": {"assay": "polyglutamine-triggered caspase-3 activation inhibitors, cell-based (AID 1583)", "details": "polyglutamine-induced caspase-3 activation, cell assay; stronger effect = higher value;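 tested at 10 µM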"}, "[9]": {"assay": "suppressors of polyQ aggregation in yeast, 75Q-TubU reporter (AID 1593)", "details": "Yeast 75Q polyglutamine aggregation reporter"}, "[10]": {"assay": "rescue of polyQ-huntingtin neuronal dysfunction in worms, whole organism, C. elegans mechanosensory neurons, N-terminal huntingtin (AID 1599)", "details": "touch response, stronger effect = higher value"}, "[11]": {"assay": "inhibitors of mitochondrial cytochrome c release, biochemical, purified mitochondria (AID 1603);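 note: mouse liver mitochondria challenged with calcium chloride; signal normalized to the plate average as 100%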", "details": "stronger effect = lower value"}, "[12]": {"assay": "inhibitors of polyQ protein aggregation (AID 1604)", "details": "polyglutamine-induced protein aggregation inhibition assay; stronger effect = higher value; tested at 2.5 µM"}, "[13]": {"assay": "enhancers of glutamate uptake in motor neurons, MN-1 cell line (AID 1612);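 note: tested at 1 µM final; 0% = mean of DMSO vehicle wells on each plate; positive means more glutamate uptake than control and negative means less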", "details": "MN-1 motor neuron cells, stronger effect = higher value"}, "[14]": {"assay": "reducers of polyQ inclusions in PC12 cells, cell-based, NGF-treated PC12, GFPQ80 (AID 1614);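 note: lower means fewer inclusions and 0 means no inclusions at all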", "details": "PC12 NGF-treated GFP-polyQ80 inclusion reduction"}, "[15]": {"assay": "suppressors of polyglutamine aggregation in yeast, 75Q-TubH (AID 1616)", "details": "S. cerevisiae 75Q-TubH polyglutamine aggregation suppression; stronger effect = higher value"}, "[16]": {"assay": "hESC survival regulators, cell-based (AID 493140; call rule not given here;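 note: cells exposed to compounds for four days before counting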)", "details": "human embryonic stem cell survival screen; stronger effect = higher value"}, "[17]": {"assay": "survival rescue of mitochondrial mutant cells in low glucose, primary screen, MELAS cybrids, Rieske KO mouse fibroblasts, CellTiter-Glo (AID 1508586;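 active = mean z-score across replicates of 1.96 or higher in either the MELAS or the Rieske mutant cell line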;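 note: z relative to plate mean and SD of compound and empty wells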)"}, "[18]": {"target": "ATP-dependent translocase ABCB1 (Homo sapiens) (UniProt P08183)", "sequence (P08183 whole entry, looked up)": "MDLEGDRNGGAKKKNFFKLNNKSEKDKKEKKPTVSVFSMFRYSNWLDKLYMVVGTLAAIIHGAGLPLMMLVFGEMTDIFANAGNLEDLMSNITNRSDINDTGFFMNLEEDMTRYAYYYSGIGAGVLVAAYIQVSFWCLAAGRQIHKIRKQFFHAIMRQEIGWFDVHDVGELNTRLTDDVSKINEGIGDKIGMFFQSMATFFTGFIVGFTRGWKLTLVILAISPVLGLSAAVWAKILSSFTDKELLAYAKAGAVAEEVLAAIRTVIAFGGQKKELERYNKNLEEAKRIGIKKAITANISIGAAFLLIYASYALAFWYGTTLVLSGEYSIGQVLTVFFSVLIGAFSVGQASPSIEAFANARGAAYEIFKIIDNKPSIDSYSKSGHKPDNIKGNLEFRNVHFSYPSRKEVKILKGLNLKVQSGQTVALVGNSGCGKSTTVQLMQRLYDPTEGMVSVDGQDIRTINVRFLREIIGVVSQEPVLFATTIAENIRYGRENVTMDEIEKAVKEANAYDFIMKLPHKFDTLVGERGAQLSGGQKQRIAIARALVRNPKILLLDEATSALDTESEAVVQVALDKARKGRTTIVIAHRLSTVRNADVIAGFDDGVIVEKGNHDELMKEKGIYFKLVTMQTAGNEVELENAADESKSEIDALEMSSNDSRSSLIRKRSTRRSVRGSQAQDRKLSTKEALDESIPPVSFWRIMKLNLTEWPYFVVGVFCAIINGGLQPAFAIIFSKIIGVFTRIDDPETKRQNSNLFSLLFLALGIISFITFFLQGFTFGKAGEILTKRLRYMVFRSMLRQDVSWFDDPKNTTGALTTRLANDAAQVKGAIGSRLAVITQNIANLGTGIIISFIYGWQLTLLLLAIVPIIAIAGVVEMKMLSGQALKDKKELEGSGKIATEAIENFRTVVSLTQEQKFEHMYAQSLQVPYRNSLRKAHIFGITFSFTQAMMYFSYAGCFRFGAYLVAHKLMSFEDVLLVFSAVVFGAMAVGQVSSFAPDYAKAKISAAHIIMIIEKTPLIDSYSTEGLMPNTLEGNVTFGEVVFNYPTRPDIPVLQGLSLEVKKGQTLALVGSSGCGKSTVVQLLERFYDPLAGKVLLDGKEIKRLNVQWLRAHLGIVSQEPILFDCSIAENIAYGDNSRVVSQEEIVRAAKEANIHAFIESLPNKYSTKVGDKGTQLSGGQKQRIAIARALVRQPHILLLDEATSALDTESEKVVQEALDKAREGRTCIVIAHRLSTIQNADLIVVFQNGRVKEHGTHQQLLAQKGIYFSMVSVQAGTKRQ", "assay": "MDR1 (ABCB1) efflux transporter inhibition, cell-based (AID 377; in the data active = fluorescence slope change above about 50%)", "details": "MDR1-expressing cells, fluorescent substrate accumulation slope; stronger effect = higher value; concentration not given here"}, "[19]": {"details": "stronger effect = lower value, cell number ratio, induced over uninduced"}, "[20]": {"details": "measured here: relative caspase fold change +Dox/-Dox"}, "[21]": {"details": "measured here: total cells with miR-34 induction, stronger effect = lower value"}, "[22]": {"details": "measured here: total cells without miR-34 induction"}}, "note": "Where “and” joins values, the source holds several entries; their conditions need not be identical. Equal values may be shown once. Records with an inconclusive call do not appear. For part of these data: Measured potencies and affinities stand elsewhere. Calls of active or inactive are those of the source.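 Rule for the calls, unless noted: active = at least 20% inhibition of 6-phosphogluconate dehydrogenase activity; inactive = the rest.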"}
{"smiles": "CO/N=C(\\C(=O)N[C@@H]1C(=O)N2C(C(=O)O)=C(CSc3nc(=O)c(O)nn3C)CSC12)c1csc(N)n1", "note": "(some centres not stated)", "values": [{"measurement": "period change", "setting": "[1]", "value": "0.08 h (inactive)"}, {"measurement": "inhibition", "setting": "[2]", "value": "-13.8% (inactive)"}, {"measurement": "fold change", "setting": "[3]; [19]", "value": "1.02 (inactive)"}, {"measurement": "fold change", "setting": "[3]; [20]", "value": 1.74}, {"measurement": "cell count", "setting": "[3]; [21]", "value": 10200}, {"measurement": "cell count", "setting": "[3]; [22]", "value": 9980}, {"measurement": "z-score", "setting": "[4]", "value": "0.175 (inactive)"}]}
{"smiles": "CC(C)CCC[C@@H](C)[C@H]1CC[C@H]2[C@@H]3CC=C4C[C@@H](O)CC[C@]4(C)[C@H]3CC[C@]12C", "values": [{"measurement": "inhibition", "setting": "[2]", "value": "2.5% (inactive)"}, {"measurement": "remaining NAD", "setting": "[5]", "value": "10 nM (inactive)"}, {"measurement": "luciferase signal", "setting": "[6]", "value": "52 AU (inactive)"}]}
{"smiles": "C1CCN2C[C@@H]3C[C@H](CN4CCCC[C@@H]34)[C@H]2C1", "values": [{"measurement": "parasite load remaining", "setting": "[7]", "value": "83.5% (inactive)"}, {"measurement": "viability", "setting": "[7]", "value": 82.9, "unit": "%"}, {"measurement": "inhibition", "setting": "[2]", "value": "11% (inactive)"}, {"measurement": "fold change", "setting": "[3]; [19]", "value": "0.85 (inactive)"}, {"measurement": "fold change", "setting": "[3]; [20]", "value": 3.93}, {"measurement": "cell count", "setting": "[3]; [21]", "value": 10700}, {"measurement": "cell count", "setting": "[3]; [22]", "value": 12500}, {"measurement": "luciferase signal", "setting": "[6]", "value": "68 AU (inactive)"}]}
{"smiles": "CC12CC[C@H](CC1=O)C2(C)C", "values": [{"measurement": "parasite load remaining", "setting": "[7]", "value": "74.1% (inactive) and 58.3% (inactive)"}, {"measurement": "viability", "setting": "[7]", "value": "75% and 94.1%"}, {"measurement": "inhibition", "setting": "[2]", "value": "13.3% (inactive)"}, {"measurement": "fold change", "setting": "[3]; [19]", "value": "0.849 (inactive)"}, {"measurement": "fold change", "setting": "[3]; [20]", "value": 0.856}, {"measurement": "cell count", "setting": "[3]; [21]", "value": 10900}, {"measurement": "cell count", "setting": "[3]; [22]", "value": 12800}]}
{"smiles": "Nc1nc(N)c2nc(CNc3ccc(C(=O)N[C@@H](CCC(=O)O)C(=O)O)cc3)cnc2n1", "values": [{"measurement": "inhibition", "setting": "[2]", "value": "-4.2% (inactive)"}, {"measurement": "remaining NAD", "setting": "[5]", "value": "10 nM (inactive)"}]}
{"smiles": "CC1CCCC(C)N1NC(=O)c1ccc(Cl)c(S(N)(=O)=O)c1", "note": "(configuration not stated)", "values": [{"measurement": "inhibition", "setting": "[8]", "value": 16.7, "unit": "%"}, {"measurement": "score", "setting": "[9]", "value": 1.67}, {"measurement": "rescue above control", "setting": "[10]", "value": -10.1}, {"measurement": "cytochrome c release ratio", "setting": "[11]", "value": 0.96}, {"measurement": "inhibition of aggregation", "setting": "[12]", "value": 25.5, "unit": "%"}, {"measurement": "glutamate uptake change", "setting": "[13]", "value": -0.09, "unit": "%"}, {"measurement": "inclusion score", "setting": "[14]", "value": 2}, {"measurement": "aggregation suppression score", "setting": "[15]", "value": 1.2}, {"measurement": "survival", "setting": "[16]", "value": "5.92 (inactive)"}, {"measurement": "parasite load remaining", "setting": "[7]", "value": "92.4% (inactive) and 77.2% (inactive)"}, {"measurement": "viability", "setting": "[7]", "value": "76.8% and 96.5%"}, {"measurement": "inhibition", "setting": "[2]", "value": "6.91% (inactive)"}, {"measurement": "fold change", "setting": "[3]; [19]", "value": "0.9 (inactive)"}, {"measurement": "fold change", "setting": "[3]; [20]", "value": 4.97}, {"measurement": "cell count", "setting": "[3]; [21]", "value": 7530}, {"measurement": "cell count", "setting": "[3]; [22]", "value": 8360}]}
{"smiles": "C[C@@H]1C[C@H]2[C@@H]3C[C@H](F)C4=CC(=O)C=C[C@]4(C)[C@@]3(F)[C@@H](O)C[C@]2(C)[C@@]1(O)C(=O)COC(=O)C(C)(C)C", "values": [{"measurement": "inhibition", "setting": "[2]", "value": "8.08% (inactive)"}, {"measurement": "z-score", "setting": "[17]; MELAS cybrid survival, CellTiter-Glo 48 h, stronger effect = higher value", "value": "0.627 (inactive)"}, {"measurement": "z-score", "setting": "[17]; Rieske KO mouse fibroblast survival, CellTiter-Glo 72 h", "value": 0.671}, {"measurement": "remaining NAD", "setting": "[5]", "value": "10 nM (inactive)"}]}
{"smiles": "C[C@H]1[C@H]2CC[C@H]3[C@@H]4CC=C5C[C@@H](N(C)C)CC[C@]5(C)[C@H]4CC[C@]23CN1C", "values": [{"measurement": "fluorescence slope change", "setting": "[18]", "value": "56.7% (active)"}, {"measurement": "survival", "setting": "[16]", "value": "4.83 (inactive)"}, {"measurement": "parasite load remaining", "setting": "[7]", "value": "168% (inactive) and 68.7% (inactive)"}, {"measurement": "viability", "setting": "[7]", "value": "102% and 76.1%"}, {"measurement": "inhibition", "setting": "[2]", "value": "13.8% (inactive)"}, {"measurement": "fold change", "setting": "[3]; [19]", "value": "0.82 (inactive)"}, {"measurement": "fold change", "setting": "[3]; [20]", "value": 1.54}, {"measurement": "cell count", "setting": "[3]; [21]", "value": 8300}, {"measurement": "cell count", "setting": "[3]; [22]", "value": 10100}, {"measurement": "luciferase signal", "setting": "[6]", "value": "40 AU (inactive)"}]}
{"smiles": "NC[C@@H]1O[C@H](O[C@H]2[C@@H](O)[C@H](O[C@@H]3[C@@H](O)[C@H](N)C[C@H](N)[C@H]3O[C@H]3O[C@H](CO)[C@@H](O)[C@H](O)[C@H]3N)O[C@@H]2CO)[C@H](N)[C@@H](O)[C@@H]1O", "values": [{"measurement": "inhibition", "setting": "[2]", "value": "-8.11% (inactive)"}, {"measurement": "remaining NAD", "setting": "[5]", "value": "10 nM (inactive)"}, {"measurement": "luciferase signal", "setting": "[6]", "value": "80 AU (inactive)"}]}
{"smiles": "CCc1cn([C@H]2C[C@H](O)[C@@H](CO)O2)c(=O)[nH]c1=O", "values": [{"measurement": "inhibition", "setting": "[2]", "value": "-4.52% (inactive)"}, {"measurement": "remaining NAD", "setting": "[5]", "value": "10 nM (inactive)"}, {"measurement": "luciferase signal", "setting": "[6]", "value": "64 AU (inactive)"}]}
{"smiles": "CC(=O)OCC(=O)[C@@]1(O)CC[C@H]2[C@@H]3CCC4=CC(=O)CC[C@]4(C)[C@@]3(F)[C@@H](O)C[C@@]21C", "values": [{"measurement": "survival", "setting": "[16]", "value": "16.7 (inactive)"}, {"measurement": "parasite load remaining", "setting": "[7]", "value": "136% (inactive)"}, {"measurement": "viability", "setting": "[7]", "value": 91.3, "unit": "%"}, {"measurement": "inhibition", "setting": "[2]", "value": "-10.7% (inactive)"}, {"measurement": "remaining NAD", "setting": "[5]", "value": "10 nM (inactive)"}, {"measurement": "luciferase signal", "setting": "[6]", "value": "84 AU (inactive)"}]}
{"smiles": "CN[C@@H]1[C@H](O[C@H]2[C@H](O[C@H]3[C@H](O)[C@@H](O)[C@H](N=C(N)N)[C@@H](O)[C@@H]3N=C(N)N)O[C@@H](C)[C@]2(O)CO)O[C@@H](CO)[C@H](O)[C@H]1O", "values": [{"measurement": "inhibition", "setting": "[2]", "value": "-14.8% (inactive)"}, {"measurement": "remaining NAD", "setting": "[5]", "value": "10 nM (inactive)"}, {"measurement": "luciferase signal", "setting": "[6]", "value": "68 AU (inactive)"}]}
